# Source: PubChem BioAssay (EPA / NIEHS)
# Results filed as inconclusive are left out. Activity calls are given as the source filed them. Rule for the calls: active = hit-call score of the fitted dose curve at least 0.9, where 1 is the maximum; inconclusive = response in the unintended direction; inactive = score below 0.9.
# Target: Oxysterols receptor LXR-alpha (Homo sapiens) (UniProt Q13133)
# Experiment: ATG_LXRa_TRANS: Attagene TRANS-FACTORIAL HepG2 Assay for human Liver X Receptor alpha (LXRa) (AID 2282980)
# Conditions: HepG2 Attagene TRANS reporter, LXRa transactivation
# Protocol: ATG_TRANS is a cell-based, multiplexed-readout assay that uses HepG2, a human liver cell line, with measurements taken at 24 hours after chemical dosing in a 24-well plate.ATG_LXRa_TRANS is one of 30 assay component(s) measured or calculated from the ATG_TRANS assay. It is designed to make measurements of mRNA induction, a form of inducible reporter, as detected with fluorescence intensity signals by Reverse transcription polymerase chain reaction (RT-PCR) and Capillary electrophoresis technology.Data from the assay component ATG_LXRa_TRANS was analyzed into 1 assay endpoint. This assay endpoint, ATG_LXRa_TRANS, was analyzed in the positive analysis fitting direction relative to DMSO as the negative control and baseline of activity. Using a type of inducible reporter, measures of mRNA for gain-of-signal activity can be used to understand the reporter gene at the transcription factor-level as they relate to the gene NR1H3. Furthermore, this assay endpoint can be referred to as a primary readout, because this assay has produced multiple assay endpoints where this one serves a reporter gene function. To generalize the intended target to other relatable targets, this assay endpoint is annotated to the nuclear receptor intended target family, where the subfamily is non-steroidal.
# Human liver HepG2 cells are transiently transfected with multiple reporter transcription units (MRTUs) in 6-well plates using FuGene 6 reagent (Roche; 3 ml FuGene/1 mg DNA). The MRTU constructs are regulated by a cis-regulating element (promoter). […] A major difference between the CIS and TRANS system is that in CIS activities of endogenous TFs are measured, whereas the TRANS assay evaluates changes in activities of exogenous, chimeric NR-Gal4 proteins. […] At the end of 24 hour incubation, total RNA was isolated using TriZol reagent (Invitrogen). The isolated RNA is then reverse-transcribed using oligo(dT) primer and Mo-MLV reverse transcriptase (Invitrogen) with DNAse I (Ambion) treatment for 30 min. The one-tenth of the produced cDNA was amplified by PCR using Taq DNA polymerase (Invitrogen) and two reporter sequence-specific primers. The PCR products were fluorescently labeled by primer extension with 6-arboxyfluorescein (6-FAM) 5'-labeled reporter sequence-specific primer (2 min at 95 C, 20 s at 68 C and 10 min at 72 C) and these products were digested with 5U of HpaI (New England Biolabs) for 2h at 37 C. The fragments were purified using Qiaquick PCR columns (Qiagen), analyzed on an ABI 3130xL genetic analyzer (Applied Biosystems) with peak positions identified by using a set of X-rhodamine (ROX)-labeled MapMarker1000 molecular weight standards (BioVentures). The raw capillary electrophoresis data was processed using Attagraph software (Attagene).
# Sequence of Oxysterols receptor LXR-alpha (Homo sapiens) (Q13133 whole entry, looked up): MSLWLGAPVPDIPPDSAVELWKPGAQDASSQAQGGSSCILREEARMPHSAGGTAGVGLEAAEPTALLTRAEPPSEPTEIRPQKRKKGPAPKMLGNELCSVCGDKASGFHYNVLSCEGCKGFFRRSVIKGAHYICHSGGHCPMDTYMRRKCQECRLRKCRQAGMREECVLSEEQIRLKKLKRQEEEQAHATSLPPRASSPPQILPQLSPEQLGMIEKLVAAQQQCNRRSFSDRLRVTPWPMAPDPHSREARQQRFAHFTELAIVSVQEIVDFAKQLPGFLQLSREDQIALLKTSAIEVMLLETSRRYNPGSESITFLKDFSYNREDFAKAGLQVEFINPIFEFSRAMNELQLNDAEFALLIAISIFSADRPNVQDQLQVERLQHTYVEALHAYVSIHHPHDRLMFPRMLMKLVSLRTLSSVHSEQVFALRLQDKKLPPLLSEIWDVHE
SMILES,outcome,AC50
S=c1[nH]c2ccccc2s1,inactive,
CC(=O)O[C@]1(C(C)=O)CC[C@H]2[C@@H]3C=C(Cl)C4=CC(=O)[C@@H]5C[C@@H]5[C@]4(C)[C@H]3CC[C@@]21C,inactive,
O=[Si]=O,inactive,
CC(=O)[C@@]1(O)CC[C@H]2[C@@H]3CCC4=CC(=O)CC[C@]4(C)[C@H]3CC[C@@]21C,inactive,
O=C(O)CN(CC(=O)O)CC(=O)O,inactive,
CC(=O)S[C@H](C(=O)N[C@H]1Cc2ccccc2[C@H]2CCC[C@@H](C(=O)O)N2C1=O)C(C)C,inactive,
CS(=O)(=O)c1ccc([C@@H](C[C@H]2CCC(=O)C2)C(=O)Nc2cnccn2)cc1Cl,inactive,
CSc1ccc(Oc2ccc(S(N)(=O)=O)cc2CN(C)C)cc1C,inactive,
CN(C)CCCN(C)CCCN(C)C,,23.8 µM (active)
CC(N)=O,inactive,
C#CC(O)C(CC)CCCC (stereo not given),inactive,
CCN(CC)CCOc1ccc(C(=C(Cl)c2ccccc2)c2ccccc2)cc1,inactive,
CCCC[C@H]1CN(CC2CCOCC2)C(=O)OC12CCN(C1(C)CCN(C(=O)c3c(C)ncnc3C)CC1)CC2,inactive,
NC=O,inactive,
C=CCc1ccc(OC)c(OC)c1,inactive,
O=Cc1ccccc1C=O,inactive,
COc1ccc(C(=O)Nc2nc3ccccc3c(NCc3ccccc3)c2C#N)cc1,inactive,
CC(C)NCC(O)c1ccc(O)c(O)c1 (stereo not given),inactive,
c1ccc2occc2c1,inactive,
N[C@@H](Cc1c[nH]c2ccccc12)C(=O)O,inactive,
O=C(N[C@@H](c1ccccc1)[C@@H]1CCCCN1)c1cccc(C(F)(F)F)c1Cl,inactive,
CC(C)(O)c1ccc(CNC(=O)c2cccnc2Oc2ccc(F)cc2)cc1,inactive,
CCCCCCCCCC[N+](C)(C)[O-],inactive,
O=C(NS(=O)(=O)/C=C/c1cccs1)c1ccc(F)cc1Br,inactive,
CC(=O)CC(c1ccccc1)c1c(O)c2ccccc2oc1=O (stereo not given),inactive,
Nc1nc(=S)c2[nH]cnc2[nH]1,inactive,
Cn1cnc2c1c(=O)[nH]c(=O)n2C,inactive,
NC1CCCCC1,inactive,
CCCCc1nc2cccnc2n1Cc1ccc(-c2ccccc2-c2nnn[nH]2)cc1,inactive,
CCCCCCC(C=O)=Cc1ccccc1,inactive,
